Experimental data from the supplement of paper PMC4466140.

target: AgAbp1; test: SPOT peptide array binding signal intensity (averaged, normalized) (arbitrary units (background-subtracted, floor 0; scale differs between SH3 domains)); higher = stronger binding of the SH3 domain to the peptide
Summary of the method: (§1)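 To measure binding, SH3 domains from four yeast species were fused to GST, expressed in E. coli BL21(DE3) and purified on glutathione Sepharose. Each domain was incubated at 10 μg/ml overnight at 4°C on cellulose membranes with synthetic 15-mer peptides whose cysteines were replaced by serines. Anti-GST antibody, an HRP anti-mouse secondary and luminol were used for detection, and images were quantified with Genespotter. Reported binding signal is normalized, background-subtracted spot intensity averaged over replicates, in arbitrary units that differ between domains.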

Binder	SPOT peptide array binding signal intensity
RKLRTVPGVPLIHLT	13
KTRLRPAFIQQLWSS	12

target: AgBbc1; test: as above
Summary of the method: as §1

Binder	SPOT peptide array binding signal intensity
RKLRTVPGVPLIHLT	40.8
KTRLRPAFIQQLWSS	18.8

target: AgBem1-D1; test: as above
Summary of the method: as §1

Binder	SPOT peptide array binding signal intensity
RKLRTVPGVPLIHLT	41
KTRLRPAFIQQLWSS	181

target: AgBzz1-D1; test: as above
Summary of the method: as §1

Binder	SPOT peptide array binding signal intensity
RKLRTVPGVPLIHLT	8
KTRLRPAFIQQLWSS	82.5

target: AgBzz1-D2; test: as above
Summary of the method: as §1

Binder	SPOT peptide array binding signal intensity
RKLRTVPGVPLIHLT	16
KTRLRPAFIQQLWSS	32.5

target: AgCyk3; test: as above
Summary of the method: as §1

Binder	SPOT peptide array binding signal intensity
RKLRTVPGVPLIHLT	0.5
KTRLRPAFIQQLWSS	1

target: AgFus1; test: as above
Summary of the method: as §1

Binder	SPOT peptide array binding signal intensity
RKLRTVPGVPLIHLT	53.5
KTRLRPAFIQQLWSS	286

target: AgHof1; test: as above
Summary of the method: as §1

Binder	SPOT peptide array binding signal intensity
RKLRTVPGVPLIHLT	34.5
KTRLRPAFIQQLWSS	45.5

target: AgHse1; test: as above
Summary of the method: as §1

Binder	SPOT peptide array binding signal intensity
RKLRTVPGVPLIHLT	19.5
KTRLRPAFIQQLWSS	630

target: AgLsb1; test: as above
Summary of the method: as §1

Binder	SPOT peptide array binding signal intensity
RKLRTVPGVPLIHLT	2
KTRLRPAFIQQLWSS	1

target: AgLsb4; test: as above
Summary of the method: as §1

Binder	SPOT peptide array binding signal intensity
RKLRTVPGVPLIHLT	18
KTRLRPAFIQQLWSS	29.5

target: AgMyo5; test: as above
Summary of the method: as §1

Binder	SPOT peptide array binding signal intensity
RKLRTVPGVPLIHLT	≤ 0
KTRLRPAFIQQLWSS	3

target: AgNbp2; test: as above
Summary of the method: as §1

Binder	SPOT peptide array binding signal intensity
RKLRTVPGVPLIHLT	934
KTRLRPAFIQQLWSS	94.5

target: AgRvs167; test: as above
Summary of the method: as §1

Binder	SPOT peptide array binding signal intensity
RKLRTVPGVPLIHLT	2
KTRLRPAFIQQLWSS	2.83

target: AgSho1; test: as above
Summary of the method: as §1

Binder	SPOT peptide array binding signal intensity
RKLRTVPGVPLIHLT	≤ 0
KTRLRPAFIQQLWSS	12

target: AgSla1-D1-D2; test: as above
Summary of the method: as §1

Binder	SPOT peptide array binding signal intensity
RKLRTVPGVPLIHLT	≤ 0
KTRLRPAFIQQLWSS	18

target: AgSla1-D3; test: as above
Summary of the method: as §1

Binder	SPOT peptide array binding signal intensity
RKLRTVPGVPLIHLT	0.25
KTRLRPAFIQQLWSS	19.8

target: CaAbp1-D1; test: as above
Summary of the method: as §1

Binder	SPOT peptide array binding signal intensity
RKLRTVPGVPLIHLT	224
KTRLRPAFIQQLWSS	130

target: CaAbp1-D2; test: as above
Summary of the method: as §1

Binder	SPOT peptide array binding signal intensity
RKLRTVPGVPLIHLT	83
KTRLRPAFIQQLWSS	38.5

target: CaBbc1; test: as above
Summary of the method: as §1

Binder	SPOT peptide array binding signal intensity
RKLRTVPGVPLIHLT	171
KTRLRPAFIQQLWSS	82.5

target: CaBem1-D1; test: as above
Summary of the method: as §1

Binder	SPOT peptide array binding signal intensity
RKLRTVPGVPLIHLT	1
KTRLRPAFIQQLWSS	46

target: CaBzz1-D1; test: as above
Summary of the method: as §1

Binder	SPOT peptide array binding signal intensity
RKLRTVPGVPLIHLT	104
KTRLRPAFIQQLWSS	58.5

target: CaBzz1-D2; test: as above
Summary of the method: as §1

Binder	SPOT peptide array binding signal intensity
RKLRTVPGVPLIHLT	90
KTRLRPAFIQQLWSS	59

target: CaCyk3; test: as above
Summary of the method: as §1

Binder	SPOT peptide array binding signal intensity
RKLRTVPGVPLIHLT	17
KTRLRPAFIQQLWSS	6

target: CaFus1; test: as above
Summary of the method: as §1

Binder	SPOT peptide array binding signal intensity
RKLRTVPGVPLIHLT	147
KTRLRPAFIQQLWSS	912

target: CaHof1; test: as above
Summary of the method: as §1

Binder	SPOT peptide array binding signal intensity
RKLRTVPGVPLIHLT	0.5
KTRLRPAFIQQLWSS	2

target: CaHse1; test: as above
Summary of the method: as §1

Binder	SPOT peptide array binding signal intensity
RKLRTVPGVPLIHLT	1.25
KTRLRPAFIQQLWSS	10.8

target: CaLsb1; test: as above
Summary of the method: as §1

Binder	SPOT peptide array binding signal intensity
RKLRTVPGVPLIHLT	≤ 0
KTRLRPAFIQQLWSS	0.5

target: CaLsb4; test: as above
Summary of the method: as §1

Binder	SPOT peptide array binding signal intensity
RKLRTVPGVPLIHLT	73
KTRLRPAFIQQLWSS	14

target: CaMyo5; test: as above
Summary of the method: as §1

Binder	SPOT peptide array binding signal intensity
RKLRTVPGVPLIHLT	0.25
KTRLRPAFIQQLWSS	4

target: CaNbp2; test: as above
Summary of the method: as §1

Binder	SPOT peptide array binding signal intensity
RKLRTVPGVPLIHLT	281

target: CaRvs167; test: as above
Summary of the method: as §1

Binder	SPOT peptide array binding signal intensity
RKLRTVPGVPLIHLT	24.3

target: CaRvs167-3; test: as above
Summary of the method: as §1

Binder	SPOT peptide array binding signal intensity
RKLRTVPGVPLIHLT	7.25

target: CaSho1; test: as above
Summary of the method: as §1

Binder	SPOT peptide array binding signal intensity
RKLRTVPGVPLIHLT	3.5

target: CaSla1-D1-D2; test: as above
Summary of the method: as §1

Binder	SPOT peptide array binding signal intensity
RKLRTVPGVPLIHLT	20

target: CaSla1-D3; test: as above
Summary of the method: as §1

Binder	SPOT peptide array binding signal intensity
RKLRTVPGVPLIHLT	≤ 0

target: ScAbp1; test: as above
Summary of the method: as §1

Binder	SPOT peptide array binding signal intensity
RKLRTVPGVPLIHLT	14

target: ScBbc1; test: as above
Summary of the method: as §1

Binder	SPOT peptide array binding signal intensity
RKLRTVPGVPLIHLT	21

target: ScBem1-D1; test: as above
Summary of the method: as §1

Binder	SPOT peptide array binding signal intensity
RKLRTVPGVPLIHLT	27.5

target: ScBzz1-D1; test: as above
Summary of the method: as §1

Binder	SPOT peptide array binding signal intensity
RKLRTVPGVPLIHLT	10

target: ScBzz1-D2; test: as above
Summary of the method: as §1

Binder	SPOT peptide array binding signal intensity
RKLRTVPGVPLIHLT	1.5

target: ScCyk3; test: as above
Summary of the method: as §1

Binder	SPOT peptide array binding signal intensity
RKLRTVPGVPLIHLT	9

target: ScFus1; test: as above
Summary of the method: as §1

Binder	SPOT peptide array binding signal intensity
RKLRTVPGVPLIHLT	37

target: ScHof1; test: as above
Summary of the method: as §1

Binder	SPOT peptide array binding signal intensity
RKLRTVPGVPLIHLT	1

target: ScHse1; test: as above
Summary of the method: as §1

Binder	SPOT peptide array binding signal intensity
RKLRTVPGVPLIHLT	178

target: ScLsb1; test: as above
Summary of the method: as §1

Binder	SPOT peptide array binding signal intensity
RKLRTVPGVPLIHLT	1.5

target: ScLsb2; test: as above
Summary of the method: as §1

Binder	SPOT peptide array binding signal intensity
RKLRTVPGVPLIHLT	2

target: ScLsb3; test: as above
Summary of the method: as §1

Binder	SPOT peptide array binding signal intensity
RKLRTVPGVPLIHLT	1030

target: ScLsb4; test: as above
Summary of the method: as §1

Binder	SPOT peptide array binding signal intensity
RKLRTVPGVPLIHLT	22

target: ScMyo3; test: as above
Summary of the method: as §1

Binder	SPOT peptide array binding signal intensity
RKLRTVPGVPLIHLT	≤ 0

target: ScMyo5; test: as above
Summary of the method: as §1

Binder	SPOT peptide array binding signal intensity
RKLRTVPGVPLIHLT	2

target: ScNbp2; test: as above
Summary of the method: as §1

Binder	SPOT peptide array binding signal intensity
RKLRTVPGVPLIHLT	1190

target: ScPex13; test: as above
Summary of the method: as §1

Binder	SPOT peptide array binding signal intensity
RKLRTVPGVPLIHLT	59.5

target: ScRvs167; test: as above
Summary of the method: as §1

Binder	SPOT peptide array binding signal intensity
RKLRTVPGVPLIHLT	1390

target: ScSho1; test: as above
Summary of the method: as §1

Binder	SPOT peptide array binding signal intensity
RKLRTVPGVPLIHLT	110

target: ScSla1-D1-D2; test: as above
Summary of the method: as §1

Binder	SPOT peptide array binding signal intensity
RKLRTVPGVPLIHLT	73

target: ScSla1-D3; test: as above
Summary of the method: as §1

Binder	SPOT peptide array binding signal intensity
RKLRTVPGVPLIHLT	23.5

target: SpAbp1-D1; test: as above
Summary of the method: as §1

Binder	SPOT peptide array binding signal intensity
RKLRTVPGVPLIHLT	17.5

target: SpBbc1; test: as above
Summary of the method: as §1

Binder	SPOT peptide array binding signal intensity
RKLRTVPGVPLIHLT	≤ 0

target: SpBzz1-D1; test: as above
Summary of the method: as §1

Binder	SPOT peptide array binding signal intensity
RKLRTVPGVPLIHLT	71.5

target: SpBzz1-D2; test: as above
Summary of the method: as §1

Binder	SPOT peptide array binding signal intensity
RKLRTVPGVPLIHLT	≤ 0

target: SpCyk3; test: as above
Summary of the method: as §1

Binder	SPOT peptide array binding signal intensity
RKLRTVPGVPLIHLT	≤ 0

target: SpHof1; test: as above
Summary of the method: as §1

Binder	SPOT peptide array binding signal intensity
RKLRTVPGVPLIHLT	22.8

target: SpHof1-2; test: as above
Summary of the method: as §1

Binder	SPOT peptide array binding signal intensity
RKLRTVPGVPLIHLT	2

target: SpHof1-3; test: as above
Summary of the method: as §1

Binder	SPOT peptide array binding signal intensity
RKLRTVPGVPLIHLT	229

target: SpHse1; test: as above
Summary of the method: as §1

Binder	SPOT peptide array binding signal intensity
RKLRTVPGVPLIHLT	68.8

target: SpLsb1; test: as above
Summary of the method: as §1

Binder	SPOT peptide array binding signal intensity
RKLRTVPGVPLIHLT	3.25

target: SpLsb4; test: as above
Summary of the method: as §1

Binder	SPOT peptide array binding signal intensity
RKLRTVPGVPLIHLT	369

target: SpMyo1; test: as above
Summary of the method: as §1

Binder	SPOT peptide array binding signal intensity
RKLRTVPGVPLIHLT	2.75

target: SpNbp2; test: as above
Summary of the method: as §1

Binder	SPOT peptide array binding signal intensity
RKLRTVPGVPLIHLT	7.5

target: SpPex13; test: as above
Summary of the method: as §1

Binder	SPOT peptide array binding signal intensity
RKLRTVPGVPLIHLT	≤ 0

target: SpRvs167; test: as above
Summary of the method: as §1

Binder	SPOT peptide array binding signal intensity
RKLRTVPGVPLIHLT	616

target: SpSla1-D1-D2; test: as above
Summary of the method: as §1

Binder	SPOT peptide array binding signal intensity
RKLRTVPGVPLIHLT	1

target: SpSla1-D3; test: as above
Summary of the method: as §1

Binder	SPOT peptide array binding signal intensity
RKLRTVPGVPLIHLT	≤ 0
